These results are taken from publication PMC7862700, “An all-to-all approach to the identification of sequence-specific readers for epigenetic DNA modifications on cytosine”.

Common to all, as to assay: DAPPL (digital affinity profiling via proximity ligation, sequencing); 10 mM Tris-HCl pH 7.5, 50 mM NaCl, 1 mM DTT, 4% glycerol, room temperature, 30 min; GST-TFs on glutathione beads, 16-mer random dsDNA library, 0.1% formaldehyde crosslink after washing; high values mean tight binding
Common to all, as to details: protein: recombinant; tags: N-terminal GST; dsDNA, one strand shown

One assay addresses T1, ERF (Homo sapiens, UniProt P50548 1-548).
T1 sequence: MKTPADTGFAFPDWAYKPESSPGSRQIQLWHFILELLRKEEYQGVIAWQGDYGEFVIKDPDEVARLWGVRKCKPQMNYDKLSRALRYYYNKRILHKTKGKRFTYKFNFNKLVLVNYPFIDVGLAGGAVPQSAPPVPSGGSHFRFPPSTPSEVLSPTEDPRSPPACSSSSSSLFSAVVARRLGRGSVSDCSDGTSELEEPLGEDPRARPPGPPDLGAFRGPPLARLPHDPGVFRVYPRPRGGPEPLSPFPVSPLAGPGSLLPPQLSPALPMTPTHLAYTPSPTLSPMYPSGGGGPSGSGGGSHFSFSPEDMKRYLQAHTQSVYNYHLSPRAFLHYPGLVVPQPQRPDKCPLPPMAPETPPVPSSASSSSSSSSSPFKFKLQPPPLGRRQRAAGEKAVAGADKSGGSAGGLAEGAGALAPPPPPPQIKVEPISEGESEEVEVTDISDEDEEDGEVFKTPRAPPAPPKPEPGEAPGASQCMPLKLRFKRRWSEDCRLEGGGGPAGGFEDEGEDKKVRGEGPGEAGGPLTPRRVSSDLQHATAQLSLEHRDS
The method, boiled down:
(§1)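 Binding signal is given per hexamer as its read frequency for a factor divided by its frequency in the tag-only sample. GST-fused human transcription factors were expressed in yeast, captured on glutathione beads, barcoded with DNA and pooled with that sample, then incubated with 200 nmole of a 16-mer random double-stranded DNA library in Tris/NaCl/DTT/glycerol buffer for 30 min at room temperature. The pools were then washed, crosslinked, proximity-ligated, amplified by PCR and sequenced on an Illumina NextSeq500.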

The target of the next assay is T2, ETV3L (Homo sapiens, UniProt Q6ZN32 1-361).
T2 sequence: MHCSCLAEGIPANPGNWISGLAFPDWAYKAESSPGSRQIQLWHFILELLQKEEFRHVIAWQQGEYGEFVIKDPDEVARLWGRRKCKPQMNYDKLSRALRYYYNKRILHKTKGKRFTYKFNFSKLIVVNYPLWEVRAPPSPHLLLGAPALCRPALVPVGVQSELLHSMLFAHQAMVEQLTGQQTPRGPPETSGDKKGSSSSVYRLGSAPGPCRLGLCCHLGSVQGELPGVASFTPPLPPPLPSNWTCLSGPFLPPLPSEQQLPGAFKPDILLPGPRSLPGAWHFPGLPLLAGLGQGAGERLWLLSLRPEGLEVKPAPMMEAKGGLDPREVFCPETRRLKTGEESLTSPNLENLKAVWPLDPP
The method, boiled down: as §1

A further assay addresses T3, ETS2 (Homo sapiens, UniProt P15036 1-469).
T3 sequence: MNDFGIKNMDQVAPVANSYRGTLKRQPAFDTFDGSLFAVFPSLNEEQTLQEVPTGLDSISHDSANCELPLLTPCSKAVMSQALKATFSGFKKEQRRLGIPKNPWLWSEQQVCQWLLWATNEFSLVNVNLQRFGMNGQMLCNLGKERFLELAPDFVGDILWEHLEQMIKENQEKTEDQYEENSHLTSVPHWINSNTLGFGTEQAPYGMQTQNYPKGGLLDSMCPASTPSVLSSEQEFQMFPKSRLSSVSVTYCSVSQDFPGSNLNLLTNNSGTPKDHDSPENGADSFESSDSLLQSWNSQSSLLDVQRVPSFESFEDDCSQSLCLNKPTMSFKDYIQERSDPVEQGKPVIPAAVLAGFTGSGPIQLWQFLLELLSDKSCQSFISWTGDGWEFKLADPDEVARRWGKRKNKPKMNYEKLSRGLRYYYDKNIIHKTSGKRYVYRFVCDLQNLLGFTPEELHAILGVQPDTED
The procedure, abridged:
as §1

The target of a further assay is T4, SPDEF (Homo sapiens, UniProt O95238 1-335).
T4 sequence: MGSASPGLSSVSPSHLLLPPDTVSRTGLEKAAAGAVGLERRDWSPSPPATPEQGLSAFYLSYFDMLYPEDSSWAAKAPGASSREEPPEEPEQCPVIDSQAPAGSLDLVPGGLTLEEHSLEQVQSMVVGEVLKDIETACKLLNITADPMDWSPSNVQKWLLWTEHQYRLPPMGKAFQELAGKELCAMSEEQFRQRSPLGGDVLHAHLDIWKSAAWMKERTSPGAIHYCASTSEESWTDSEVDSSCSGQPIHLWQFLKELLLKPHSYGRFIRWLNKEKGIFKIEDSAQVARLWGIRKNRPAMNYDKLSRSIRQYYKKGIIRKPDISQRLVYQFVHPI
The procedure, abridged:
as §1

The target of the next assay is T5, ETV7 (Homo sapiens, UniProt Q9Y603 1-341).
T5 sequence: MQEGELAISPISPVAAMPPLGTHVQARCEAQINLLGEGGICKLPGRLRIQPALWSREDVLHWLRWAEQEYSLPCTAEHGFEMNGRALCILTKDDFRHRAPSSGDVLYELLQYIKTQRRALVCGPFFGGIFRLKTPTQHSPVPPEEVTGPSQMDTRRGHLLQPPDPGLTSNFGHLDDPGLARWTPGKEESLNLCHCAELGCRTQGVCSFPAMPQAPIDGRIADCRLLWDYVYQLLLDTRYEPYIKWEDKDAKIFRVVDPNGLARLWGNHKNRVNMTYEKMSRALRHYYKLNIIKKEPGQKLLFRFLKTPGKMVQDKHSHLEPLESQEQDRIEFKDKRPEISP
The method, boiled down:
as §1

Another assay addresses T6, ELF5 (Homo sapiens, UniProt Q9UKW6-2 1-255).
T6 sequence: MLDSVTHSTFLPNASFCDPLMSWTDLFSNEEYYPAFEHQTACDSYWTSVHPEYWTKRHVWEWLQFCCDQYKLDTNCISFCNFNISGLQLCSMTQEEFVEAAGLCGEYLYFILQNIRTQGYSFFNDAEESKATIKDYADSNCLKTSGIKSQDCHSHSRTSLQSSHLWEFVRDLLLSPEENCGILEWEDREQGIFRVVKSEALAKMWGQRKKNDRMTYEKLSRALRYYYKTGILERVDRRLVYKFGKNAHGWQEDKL
The method, boiled down:
as §1

In another assay the target is T7, ETV3 (Homo sapiens, UniProt P41162-2 1-143).
T7 sequence: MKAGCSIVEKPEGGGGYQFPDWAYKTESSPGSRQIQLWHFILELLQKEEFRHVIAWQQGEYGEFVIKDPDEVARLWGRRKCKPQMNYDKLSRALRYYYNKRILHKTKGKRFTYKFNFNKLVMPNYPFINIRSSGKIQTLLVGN
The procedure, abridged:
as §1

For the next assay, the target named is ETV6 (Homo sapiens, UniProt P41212 1-452). The procedure, abridged: as §1
ETV6, sequence (P41212 whole entry): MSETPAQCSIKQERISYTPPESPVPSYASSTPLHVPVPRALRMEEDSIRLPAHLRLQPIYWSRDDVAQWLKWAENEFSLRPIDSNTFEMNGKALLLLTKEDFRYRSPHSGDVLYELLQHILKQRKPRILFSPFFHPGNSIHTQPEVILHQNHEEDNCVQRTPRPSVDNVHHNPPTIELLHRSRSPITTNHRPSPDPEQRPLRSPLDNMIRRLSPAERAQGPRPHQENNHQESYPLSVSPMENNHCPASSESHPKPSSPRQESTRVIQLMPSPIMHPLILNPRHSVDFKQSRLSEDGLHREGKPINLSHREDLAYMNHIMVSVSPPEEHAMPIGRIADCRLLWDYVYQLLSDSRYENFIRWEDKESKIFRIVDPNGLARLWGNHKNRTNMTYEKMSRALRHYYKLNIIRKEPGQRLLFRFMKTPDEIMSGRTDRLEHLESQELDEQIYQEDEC

For AGCACT, the binding signal with ERF was 1.44 fold enrichment (6-mer frequency, TF over GST control); with ETV3L, 1.42 fold enrichment (6-mer frequency, TF over GST control); in the assay with ETS2 it was 1.43 fold enrichment (6-mer frequency, TF over GST control); in the assay with SPDEF, 1.4 fold enrichment (6-mer frequency, TF over GST control); with ETV7 it was 1.43 fold enrichment (6-mer frequency, TF over GST control); with ELF5 it was 1.52 fold enrichment (6-mer frequency, TF over GST control). Further, the binding signal in the assay with ETV3 was 1.39 fold enrichment (6-mer frequency, TF over GST control); with ETV6, 1.44 fold enrichment (6-mer frequency, TF over GST control).
Regarding ACATTA, the binding signal with ERF is 1.21 fold enrichment (6-mer frequency, TF over GST control); with ETV3L, 1.15 fold enrichment (6-mer frequency, TF over GST control); in the assay with ETS2, 1.19 fold enrichment (6-mer frequency, TF over GST control); in the assay with SPDEF, 1.12 fold enrichment (6-mer frequency, TF over GST control); in the assay with ETV7, 1.15 fold enrichment (6-mer frequency, TF over GST control); with ELF5, 1.1 fold enrichment (6-mer frequency, TF over GST control). The binding signal with ETV3 is 1.15 fold enrichment (6-mer frequency, TF over GST control); with ETV6, 1.16 fold enrichment (6-mer frequency, TF over GST control).
For ATTGTT, the binding signal with ERF was 1.65 fold enrichment (6-mer frequency, TF over GST control); with ETV3L, 1.55 fold enrichment (6-mer frequency, TF over GST control); in the assay with ETS2 it was 1.47 fold enrichment (6-mer frequency, TF over GST control); with SPDEF, 1.46 fold enrichment (6-mer frequency, TF over GST control); with ETV7 it was 1.47 fold enrichment (6-mer frequency, TF over GST control); with ELF5 it was 1.36 fold enrichment (6-mer frequency, TF over GST control). The binding signal is 1.56 fold enrichment (6-mer frequency, TF over GST control) with ETV3 and 1.51 fold enrichment (6-mer frequency, TF over GST control) in the assay with ETV6.
For TTTCGG, the binding signal in the assay with ERF was 1.17 fold enrichment (6-mer frequency, TF over GST control); with ETV3L, 1.22 fold enrichment (6-mer frequency, TF over GST control); with ETS2, 1.24 fold enrichment (6-mer frequency, TF over GST control); with SPDEF, 1.21 fold enrichment (6-mer frequency, TF over GST control); with ETV7 it was 1.28 fold enrichment (6-mer frequency, TF over GST control); with ELF5, 1.21 fold enrichment (6-mer frequency, TF over GST control). Moreover, the binding signal was 1.16 fold enrichment (6-mer frequency, TF over GST control) in the assay with ETV3 and 1.19 fold enrichment (6-mer frequency, TF over GST control) in the assay with ETV6.
For CTGTCT, the binding signal in the assay with ERF was 1.37 fold enrichment (6-mer frequency, TF over GST control); with ETV3L, 1.37 fold enrichment (6-mer frequency, TF over GST control); in the assay with ETS2, 1.4 fold enrichment (6-mer frequency, TF over GST control); with SPDEF it was 1.44 fold enrichment (6-mer frequency, TF over GST control); in the assay with ETV7, 1.53 fold enrichment (6-mer frequency, TF over GST control); with ELF5, 1.28 fold enrichment (6-mer frequency, TF over GST control). The binding signal with ETV3 was 1.45 fold enrichment (6-mer frequency, TF over GST control); with ETV6, 1.32 fold enrichment (6-mer frequency, TF over GST control).
For AAAATC, the binding signal in the assay with ERF is 1.17 fold enrichment (6-mer frequency, TF over GST control); with ETV3L it was 1.18 fold enrichment (6-mer frequency, TF over GST control); with ETS2, 1.14 fold enrichment (6-mer frequency, TF over GST control); with SPDEF, 1.2 fold enrichment (6-mer frequency, TF over GST control); with ETV7 it was 1.16 fold enrichment (6-mer frequency, TF over GST control); in the assay with ELF5 it was 1.15 fold enrichment (6-mer frequency, TF over GST control). Further, the binding signal was 1.13 fold enrichment (6-mer frequency, TF over GST control) in the assay with ETV3 and 1.19 fold enrichment (6-mer frequency, TF over GST control) with ETV6.
Regarding CGTACT, the binding signal with ERF was 1.27 fold enrichment (6-mer frequency, TF over GST control); in the assay with ETV3L it was 1.1 fold enrichment (6-mer frequency, TF over GST control); with ETS2 it was 1.23 fold enrichment (6-mer frequency, TF over GST control); with SPDEF, 1.11 fold enrichment (6-mer frequency, TF over GST control); with ETV7, 1.1 fold enrichment (6-mer frequency, TF over GST control); with ELF5, 1.2 fold enrichment (6-mer frequency, TF over GST control). Moreover, the binding signal with ETV3 is 1.2 fold enrichment (6-mer frequency, TF over GST control); in the assay with ETV6 it was 1.2 fold enrichment (6-mer frequency, TF over GST control).
Regarding AATGAC, the binding signal in the assay with ERF was 1.35 fold enrichment (6-mer frequency, TF over GST control); with ETV3L, 1.43 fold enrichment (6-mer frequency, TF over GST control); in the assay with ETS2, 1.45 fold enrichment (6-mer frequency, TF over GST control); with SPDEF, 1.37 fold enrichment (6-mer frequency, TF over GST control); in the assay with ETV7, 1.29 fold enrichment (6-mer frequency, TF over GST control); in the assay with ELF5 it was 1.36 fold enrichment (6-mer frequency, TF over GST control). For the same sequence, the binding signal with ETV3 is 1.35 fold enrichment (6-mer frequency, TF over GST control); with ETV6, 1.49 fold enrichment (6-mer frequency, TF over GST control).
